The other results are listed elsewhere or left out. Results filed as inconclusive are left out. Unmarked numbers belong to inactive results. Calls come from the whole dose curve; as a rule, active = well fitted curve in the direction sought with a large enough effect; inconclusive = small, poorly fitted or top-dose-only effect, or another doubt; inactive = no such curve, though single readings can be large or run the other way.
Test: Inhibitors of DNA Polymerase Beta: Hit Validation in HIV-RT Assay
Details: HIV-1 RT polymerase activity, counter-screen; series mostly up to 57.1 µM; activity % (negative = inhibition, positive = activation): at the top concentration
Excerpt: The base excision repair system in human cells is a target for therapeutic modulation of the response to irradiation treatment and DNA-damaging drugs. A key enzyme in this system is the bi-functional DNA polymerase known as DNA polymerase beta (pol b). […] Using an integrated approach involving discovery of small molecule probes for pol b via qHTS and validation by crystallography and kinetics along with cell-based validation experiments, we will test the hypothesis that base excision repair can be strategically modulated in human cells by targeting pol b. Thus, we anticipate the pol b-specific probes emerging from this research will serve as starting points in the development of clinical agents for use in down regulation of DNA base excision repair during therapeutic interventions against cancer.
After the completion of the qHTS against the Molecular Libraries Small Molecular Repository (MLSMR), cherry picked compounds were confirmed in the primary qHTS pol beta assay and further characterized in several follow-up assays. To avoid compound promiscuity, we selected a completely unrelated viral polymerase to polymerase beta, HIV reverse transcriptase(RT) as a counter screen. There are distinct differences between the two polymerases, such as source of host and HIV RT is responsible for transcribing the virus' single stranded RNA into double-stranded DNA after entry into its host cell. […] To us, a favorable outcome in this assay is inactivity.
NIH Chemical Genomics Center [NCGC]
NIH Molecular Libraries Probe Centers Network [MLPCN]
Assay Submitter (PI): Samuel Wilson, National Institute of Environmental Health Sciences (NIEHS), NIH
A stepwise description of the 1536-well assay is shown in next Table. Three microliters of reagents (buffer in column 3 and 4 as negative control and 10 nM Pol beta in columns 1, 2, and 5-48) was dispensed into 1,536-well black solid-bottomed plate. Compounds (23 nL) were transferred via Kalypsys pin tool equipped with 1536-pin array (10 nL slotted pins, V&P Scientific, San Diego, CA). The plates were incubated for 15 min at room temperature, and 1 uL substrate (50 nM final concentration) were added to start the reaction and immediately read at 0 min read on Viewlux reader. The plate were further incubated for 10 min at room temperature, and then read on Viewlux again. Throughout the screen, reagent bottle and all liquid lines were chilled and made light-tight to minimize reagent degradation. All screening operations were performed on a fully integrated robotic system (Kalypsys, San Diego, CA) containing one RX-130 and two RX-90 anthropomorphic robotic arms (Staubli, Duncan, SC). Library plates were screened starting from the lowest and proceeding to the highest concentration, and a double-dipping step of the highest concentration was required to access higher concentrations of compounds. Vehicle-only plates, with DMSO being pin-transferred to the entire column 5-48 compound area, were inserted uniformly at the beginning and the end of each library in order to monitor for and record any shifts in the background, which can be affected by reagent dispensers or loss in enzyme activity overtime. Screening data were corrected, normalized, and concentration-effect relationships were derived by using publicly-available curve fitting algorithms developed in-house (http://ncgc.nih.gov/pub/openhts). A four parameter Hill equation was fitted to the concentration-response data by minimizing the residual error between the modeled and observed responses.

SMILES	activity % (negative = inhibition, positive = activation)
COc1cc([C@H](Cc2ccccc2)NC(C)=O)oc(=O)c1	-11.1%
COc1ccc(Cc2nnc(NC(=O)Cc3cccs3)s2)cc1	26.1%
Cc1ccc(C(=O)Oc2coc(CSc3nnc(NC(=O)c4cccs4)s3)cc2=O)cc1C	30%
Cc1ccc2nc(-c3ccncc3)cc(C(=O)Nc3ccc(OC(F)F)cc3)c2c1	31.2%
O=C(Nc1ccc(S(=O)(=O)Nc2nccs2)cc1)c1cc(-c2ccncc2)nc2ccccc12	20.5%
Cc1c(CCC(=O)O)c(=O)oc2c(C)c(OCc3ccccc3Cl)ccc12	31.4%
O=C(c1cc2c(s1)CCC2)N1CCN(c2ccccc2)CC1	32.1%
